{
  "source": "PubChem BioAssay (NCI)",
  "note": "Compounds without any hit were thinned out: in the full panel of roughly 83,000, 20% have a hit.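 Percent growth is the endpoint: 0 to 100 indicates growth inhibition (40 means 60% inhibition), 0 means no net growth, and negative values indicate cell death.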 Active and inactive are the calls of the source. The calls were made as follows: active = growth percent below 10; inactive = the rest.",
  "data": [
    {"test_system": "NCI-H23 lung", "assay": "NCI-60 one-dose screen, 48 h (100 = growth as untreated, 0 = no growth, -100 = all killed)", "details": "10 µM unless noted", "values": [
      {"smiles": "COc1cc(C=O)ccc1OC(=O)c1cc(-c2ccc(C)cc2)n(-c2ccc(S(C)(=O)=O)cc2)n1", "growth": "101% (inactive)"},
      {"smiles": "N#CC1=C(c2cccs2)Nc2c(c(-c3ccccc3)nn2-c2ccccc2)C12C(=O)Nc1ccccc12", "note": "(configuration not stated)", "growth": "13.6% (inactive)"},
      {"smiles": "COc1ccc(/C=C/c2nc3ccccc3c(=O)n2CC(=O)Nc2ccccc2)cc1", "growth": "42.6% (inactive)"},
      {"smiles": "COc1ccc2c(c1)C(=O)N(C)C2C1c2c(cc3c(c2OC)OCO3)CCN1C", "note": "(configuration not stated)", "growth": "64.9% (inactive)"},
      {"smiles": "Cc1ccc(C(C(=O)NC2CCCCC2)N(Cc2ccccc2Cl)C(=O)c2ccc(CN3CCOCC3)o2)o1", "note": "(configuration not stated)", "growth": "93.8% (inactive)"},
      {"smiles": "COc1ccc2c(c1)N=c1c-2cc2c(O)[nH]c(=S)n2c1=O", "growth": "43.1% (inactive)"},
      {"smiles": "Cc1ccc(C2CC(c3ccc(NC(=O)Nc4ccccc4)cc3)=NN2c2ccc(S(C)(=O)=O)cc2)cc1", "note": "(configuration not stated)", "growth": "-69.1% (active)"},
      {"smiles": "COc1ccc(C(=O)NNC(=O)CSc2nc3sc4c(c3c(=O)n2-c2ccc(Cl)cc2)CCCC4)cc1", "growth": "63.2% (inactive)"},
      {"smiles": "Cc1ccc(C2CC(c3ccc(NC(=O)Nc4ccccc4)cc3)=NN2c2ccc(S(N)(=O)=O)cc2)cc1", "note": "(configuration not stated)", "growth": "-95.8% (active)"},
      {"smiles": "O=c1[nH]c2ccccc2cc1CSc1ccccc1Nc1nccc(-c2ccc3c(c2)OCO3)n1", "growth": "85.5% (inactive)"},
      {"smiles": "COc1ccc2c(c1)C(Sc1ccc(F)cc1)c1c(nc(N)c(C#N)c1N)O2", "note": "(configuration not stated)", "growth": "90.7% (inactive)"},
      {"smiles": "O=C1c2cccc3c(N4CCN(Cc5ccccc5)CC4)ccc(c23)C(=O)N1c1cccc(-c2nn(-c3ccccc3)cc2-c2nc3ccccc3s2)c1", "growth": "96% (inactive)"},
      {"smiles": "CCc1ccccc1NC(=O)N/C(N)=N/c1nc2ccccc2s1", "growth": "-2.24% (active)"},
      {"smiles": "O=C(N/N=C/c1ccoc1)c1[nH]c2ccc(Br)cc2c1-c1ccccc1", "growth": "-96.6% (active)"},
      {"smiles": "COC(=O)c1c(C(=O)OC)c2ccc3c4ccccc4ccc3n2c1C(=O)C(C)Br", "note": "(configuration not stated)", "growth": "33.4% (inactive)"},
      {"smiles": "COc1cc(CNC(=O)C[C@H](C)CCC=C(C)C)ccc1OCc1cn(-c2ccc(Cl)cc2Cl)nn1", "growth": "56.6% (inactive)"},
      {"smiles": "O=CNc1cccc(-n2cnc3cc(-c4ccc(O)cc4)ccc32)c1", "growth": "34.6% (inactive)"},
      {"smiles": "O=C(N/N=C/c1occc1Br)c1[nH]c2ccc(Br)cc2c1-c1ccccc1", "growth": "-100% (active)"},
      {"smiles": "Cc1[nH]nc2ccc3nc(-c4cnn(CCO)c4)c4c(c3c12)CCCC4", "growth": "52.7% (inactive)"},
      {"smiles": "Cc1cc(N=C(N)c2ccccc2)ccc1OCCCCCCCCn1ccnc1", "growth": "-28% (active)"},
      {"smiles": "Cc1ccc(C(=O)Nc2cc(-n3ccnc3)cc(C(F)(F)F)c2)cc1-n1cc(-c2cnc3cccnn23)nn1", "growth": "82% (inactive)"},
      {"smiles": "Cc1cc(Cl)ccc1NC(=O)Nc1ccc(-c2ccc3c(c2)NC(=O)/C3=C\\c2ccc[nH]2)cc1", "growth": "74.4% (inactive)"},
      {"smiles": "COc1ccc(NC(=O)NN2C(=O)c3ccccc3N(C)C2c2ccc(OC)cc2)cc1", "note": "(configuration not stated)", "growth": "100% (inactive)"},
      {"smiles": "COc1ccc(-c2nc3ccc(-c4nnc(SCC(=O)Nc5ccc(/C(C)=N\\O)cc5)o4)cc3[nH]2)cc1", "growth": "42.6% (inactive)"},
      {"smiles": "Cc1ccc2c(c1)nc(-c1ccccc1)n2CC(=O)N=Nc1c(O)[nH]c2ccc(Cl)cc12", "growth": "-66% (active)"},
      {"smiles": "COc1ccc2c(c1)c(-c1cc(N)n3nc(-c4c[nH]c5ccccc45)cc3n1)cn2C", "growth": "-69.9% (active)"},
      {"smiles": "COc1cccc(C(N)=Nc2ccc(OCCCCCCCCn3cncn3)cc2)c1", "growth": "9.5% (active)"},
      {"smiles": "COc1ccccc1/C=C/c1cccc(NC(=S)NCCCCN(C)C)c1", "growth": "-97.5% (active)"},
      {"smiles": "Cc1cccc(C)c1Nc1nnc(-c2c[nH]c3ccccc23)o1", "growth": "88.8% (inactive)"},
      {"smiles": "CCOc1ccccc1NC(=O)N/C(N)=N/c1nc2ccccc2s1", "growth": "12.6% (inactive)"},
      {"smiles": "N#Cc1ccc(C(=O)NNC(=O)CSc2nc3sc4c(c3c(=O)n2-c2ccc(Cl)cc2)CCCC4)cc1", "growth": "33.2% (inactive)"},
      {"smiles": "S=C(Nc1ccc(OCc2nc3ccc(Cl)cc3[nH]2)cc1)NC1CCCCC1", "growth": "-68.3% (active)"},
      {"smiles": "COC(=O)c1c(C(=O)OC)c2c3ccccc3c3ccccc3n2c1C(=O)C(C)(C)C", "growth": "82.8% (inactive)"},
      {"smiles": "COc1cc(NC(=O)CSc2nnc(-c3ccc(-c4nc5ccc(Cl)cc5[nH]4)cc3)o2)cc(OC)c1OC", "growth": "52.2% (inactive)"},
      {"smiles": "O=C1/C(=C/c2cnc(-c3ccccc3)s2)SC(=S)N1Cc1ccc2c(c1)OCO2", "growth": "47.1% (inactive)"},
      {"smiles": "CC(=O)c1c2c(c3ccc4c5ccccc5ccc4n13)C(=O)c1ccccc1C2=O", "growth": "68.4% (inactive)"}
    ]},
    {"test_system": "NCI-H226 lung", "assay": "NCI-60 one-dose screen, 48 h (100 = growth as untreated, 0 = no growth, -100 = all killed)", "details": "10 µM unless noted", "values": [
      {"smiles": "COc1cc(C=O)ccc1OC(=O)c1cc(-c2ccc(C)cc2)n(-c2ccc(S(C)(=O)=O)cc2)n1", "growth": "138% (inactive)"},
      {"smiles": "N#CC1=C(c2cccs2)Nc2c(c(-c3ccccc3)nn2-c2ccccc2)C12C(=O)Nc1ccccc12", "note": "(configuration not stated)", "growth": "12.8% (inactive)"},
      {"smiles": "COc1ccc(/C=C/c2nc3ccccc3c(=O)n2CC(=O)Nc2ccccc2)cc1", "growth": "-26.4% (active)"},
      {"smiles": "COc1ccc2c(c1)C(=O)N(C)C2C1c2c(cc3c(c2OC)OCO3)CCN1C", "note": "(configuration not stated)", "growth": "65.1% (inactive)"},
      {"smiles": "Cc1ccc(C(C(=O)NC2CCCCC2)N(Cc2ccccc2Cl)C(=O)c2ccc(CN3CCOCC3)o2)o1", "note": "(configuration not stated)", "growth": "101% (inactive)"},
      {"smiles": "O=C(NNC(=S)NCCc1ccccc1)c1ccc(OCc2nc3ccc(Cl)cc3[nH]2)cc1", "growth": "97.7% (inactive)"},
      {"smiles": "COc1ccc2c(c1)N=c1c-2cc2c(O)[nH]c(=S)n2c1=O", "growth": "46.1% (inactive)"},
      {"smiles": "Cc1ccc(C2CC(c3ccc(NC(=O)Nc4ccccc4)cc3)=NN2c2ccc(S(C)(=O)=O)cc2)cc1", "note": "(configuration not stated)", "growth": "-39.2% (active)"},
      {"smiles": "COc1ccc(C(=O)NNC(=O)CSc2nc3sc4c(c3c(=O)n2-c2ccc(Cl)cc2)CCCC4)cc1", "growth": "33.1% (inactive)"},
      {"smiles": "N#Cc1c(-c2ccc(F)cc2)nc(SCc2ccc(F)cc2)nc1N1CCNCC1", "growth": "76.9% (inactive)"},
      {"smiles": "Cc1ccc(C2CC(c3ccc(NC(=O)Nc4ccccc4)cc3)=NN2c2ccc(S(N)(=O)=O)cc2)cc1", "note": "(configuration not stated)", "growth": "-80.4% (active)"},
      {"smiles": "O=c1[nH]c2ccccc2cc1CSc1ccccc1Nc1nccc(-c2ccc3c(c2)OCO3)n1", "growth": "49.7% (inactive)"},
      {"smiles": "COc1ccc2c(c1)C(Sc1ccc(F)cc1)c1c(nc(N)c(C#N)c1N)O2", "note": "(configuration not stated)", "growth": "90.9% (inactive)"},
      {"smiles": "O=C1c2cccc3c(N4CCN(Cc5ccccc5)CC4)ccc(c23)C(=O)N1c1cccc(-c2nn(-c3ccccc3)cc2-c2nc3ccccc3s2)c1", "growth": "82% (inactive)"},
      {"smiles": "CCc1ccccc1NC(=O)N/C(N)=N/c1nc2ccccc2s1", "growth": "22.5% (inactive)"},
      {"smiles": "O=C(N/N=C/c1ccoc1)c1[nH]c2ccc(Br)cc2c1-c1ccccc1", "growth": "-66.2% (active)"},
      {"smiles": "COC(=O)c1c(C(=O)OC)c2ccc3c4ccccc4ccc3n2c1C(=O)C(C)Br", "note": "(configuration not stated)", "growth": "61.7% (inactive)"},
      {"smiles": "COc1cc(CNC(=O)C[C@H](C)CCC=C(C)C)ccc1OCc1cn(-c2ccc(Cl)cc2Cl)nn1", "growth": "66.4% (inactive)"},
      {"smiles": "O=CNc1cccc(-n2cnc3cc(-c4ccc(O)cc4)ccc32)c1", "growth": "-0.208% (active)"},
      {"smiles": "O=C(N/N=C/c1occc1Br)c1[nH]c2ccc(Br)cc2c1-c1ccccc1", "growth": "-82.5% (active)"},
      {"smiles": "Cc1[nH]nc2ccc3nc(-c4cnn(CCO)c4)c4c(c3c12)CCCC4", "growth": "28.6% (inactive)"},
      {"smiles": "Cc1ccc(C(=O)Nc2cc(-n3ccnc3)cc(C(F)(F)F)c2)cc1-n1cc(-c2cnc3cccnn23)nn1", "growth": "89.9% (inactive)"},
      {"smiles": "Cc1cc(Cl)ccc1NC(=O)Nc1ccc(-c2ccc3c(c2)NC(=O)/C3=C\\c2ccc[nH]2)cc1", "growth": "107% (inactive)"},
      {"smiles": "COc1ccc(NC(=O)NN2C(=O)c3ccccc3N(C)C2c2ccc(OC)cc2)cc1", "note": "(configuration not stated)", "growth": "106% (inactive)"},
      {"smiles": "COc1ccc(-c2nc3ccc(-c4nnc(SCC(=O)Nc5ccc(/C(C)=N\\O)cc5)o4)cc3[nH]2)cc1", "growth": "77.5% (inactive)"},
      {"smiles": "Cc1ccc2c(c1)nc(-c1ccccc1)n2CC(=O)N=Nc1c(O)[nH]c2ccc(Cl)cc12", "growth": "-53.5% (active)"},
      {"smiles": "COc1ccc2c(c1)c(-c1cc(N)n3nc(-c4c[nH]c5ccccc45)cc3n1)cn2C", "growth": "-33.1% (active)"},
      {"smiles": "COc1ccccc1/C=C/c1cccc(NC(=S)NCCCCN(C)C)c1", "growth": "-71.5% (active)"},
      {"smiles": "Cc1cccc(C)c1Nc1nnc(-c2c[nH]c3ccccc23)o1", "growth": "78.9% (inactive)"},
      {"smiles": "CCOc1ccccc1NC(=O)N/C(N)=N/c1nc2ccccc2s1", "growth": "33.9% (inactive)"},
      {"smiles": "N#Cc1ccc(C(=O)NNC(=O)CSc2nc3sc4c(c3c(=O)n2-c2ccc(Cl)cc2)CCCC4)cc1", "growth": "54.1% (inactive)"},
      {"smiles": "S=C(Nc1ccc(OCc2nc3ccc(Cl)cc3[nH]2)cc1)NC1CCCCC1", "growth": "-1.48% (active)"},
      {"smiles": "COC(=O)c1c(C(=O)OC)c2c3ccccc3c3ccccc3n2c1C(=O)C(C)(C)C", "growth": "85.7% (inactive)"},
      {"smiles": "COc1cc(NC(=O)CSc2nnc(-c3ccc(-c4nc5ccc(Cl)cc5[nH]4)cc3)o2)cc(OC)c1OC", "growth": "57.3% (inactive)"},
      {"smiles": "O=C1/C(=C/c2cnc(-c3ccccc3)s2)SC(=S)N1Cc1ccc2c(c1)OCO2", "growth": "75.6% (inactive)"},
      {"smiles": "CC(=O)c1c2c(c3ccc4c5ccccc5ccc4n13)C(=O)c1ccccc1C2=O", "growth": "54.8% (inactive)"}
    ]}
  ]
}
